In the library only some 7.5% were active in any assay of this set; here they are far more common.
FLuc modulator = inhibits or activates purified firefly luciferase, miR-21 counter-screen; Potency, µM (series often up to 57.5 µM), without a hit: at the top dose activity change, negative = inhibition, usual class: inhibitors; purified FLuc, Km substrates, luminescence inhibition; 6.9% of 360,000 active; P08659; AID 588342;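 further: plate controls were vehicle for no effect and reference inhibitor for full effect; nearly all actives have a fitted effect of over 55% in size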
Target sequence (P08659 whole entry, looked up): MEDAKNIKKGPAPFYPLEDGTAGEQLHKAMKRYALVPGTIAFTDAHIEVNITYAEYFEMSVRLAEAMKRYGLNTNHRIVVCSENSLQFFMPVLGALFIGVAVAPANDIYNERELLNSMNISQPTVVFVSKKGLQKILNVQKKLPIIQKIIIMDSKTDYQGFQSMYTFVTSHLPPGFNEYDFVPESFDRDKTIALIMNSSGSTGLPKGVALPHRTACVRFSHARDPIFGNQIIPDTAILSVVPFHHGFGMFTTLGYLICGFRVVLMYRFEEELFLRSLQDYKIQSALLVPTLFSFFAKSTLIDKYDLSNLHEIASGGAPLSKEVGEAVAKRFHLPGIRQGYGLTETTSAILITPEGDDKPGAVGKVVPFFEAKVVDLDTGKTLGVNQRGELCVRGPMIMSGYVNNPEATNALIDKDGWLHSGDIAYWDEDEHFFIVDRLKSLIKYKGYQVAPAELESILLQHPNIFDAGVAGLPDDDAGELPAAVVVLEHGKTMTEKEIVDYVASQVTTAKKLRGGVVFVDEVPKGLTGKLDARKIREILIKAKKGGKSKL
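Purified P. pyralis luciferase, 10 nM final, with Km-level 10 uM D-luciferin and 10 uM ATP in 50 mM Tris acetate pH 7.5, 10 mM Mg acetate, 0.01% Tween-20, 0.05% BSA; 6-point qHTS titration about 60 µM downward; luminescence read.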
NPC1 promoter act = activates the NPC1 promoter; Huh7 NPC1 promoter luciferase reporter, 24 h; 2.4% of 320,000 active; Potency, µM (series often up to 9.22 µM), for inactives: top-dose activation, actives largely listed as activators; further: % of control where 0% means no effect; nearly all actives have a fitted effect of over 60% in size
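Stable NPC1-promoter luciferase Huh7 line; cpd (DMSO) 24 h, 37 °C, 5% CO2; Amplite luciferase reagent 10 min RT; luminescence readout. qHTS format.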
ELG1 genotoxic = inducers of genotoxicity in HEK293T ELG1-luciferase cells; Potency, µM (top dose mostly 46 µM), for the others: top-dose activity change, positive = activation, actives largely listed as activators; HEK293T ELG1-luciferase reporter, luminescence, 16 h; AID 504466; 1.3% of 330,000 active; further: % of control where 0% means no effect; nearly all actives have a fitted effect of over 60% in size
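Quantitative HTS format in 1536-well plates. HEK293T ELG1-luciferase reporter cells receive test compound and are incubated 16 hr at 37 °C, 5% CO2; ONE-Glo added, 30 min room temperature, then luminescence read.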
Rab9 promoter act = Rab9 promoter activation. Huh7 Rab9 promoter-luciferase reporter, luminescence, 24 h. 2.8% of 320,000 active. Potency, µM (top dose mostly 9.22 µM), inactives show at the highest dose activation, negative = inhibition, usual class: activators; further: % of control where 0% means no effect; nearly all actives have a fitted effect of over 60% in size
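Huh7 cells stably carrying Rab9 promoter–luciferase reporter, plated 1500 cells/well, compound added after 2 h and incubated 24 h at 37 °C; luciferase luminescence then read after 10 min with detection reagent.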
SMN2 splice up = increases expression of the SMN2 splice variant; HEK293 SMN2-luciferase splicing reporter, luminescence, 30-36 h; Potency, µM (top dose mostly 46.1 µM), without a hit: at the highest dose activity change, positive = activation, most hits filed as activators; 2.8% of 210,000 active; further: % of control where 0% means no effect; nearly all actives have a fitted effect of over 55% in size
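HEK293 cells carry an SMN2 […]–luciferase reporter in which exon 7 inclusion puts luciferase in frame. Cells were plated 10-12 h before compound addition, then incubated 30-36 h at 37C. ONE-Glo luminescence was read; sodium butyrate at 4.5 mM final served as control.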
KinaseGlo FLuc = counter-screen: inhibitors of Kinase-Glo firefly luciferase | Q27757 | Kinase-Glo luciferase, ATP luminescence, 8 min | Potency, µM (top dose mostly 38.3 µM), for inactives: at the top dose activity change, negative = inhibition, most hits filed as inhibitors | 0.28% of 200,000 active | AID 1379; further: on the % scale 0 is the no-effect control and ±100 the full control effect; nearly all actives have a fitted effect of over 60% in size
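Substrate mix (final 50 mM imidazole pH 7.2, 50 mM KCl, 7 mM MgCl2, 10 uM ATP, 0.01% Tween 20, 0.05% BSA) plus pin-tool compound, then Kinase-Glo detection mix; 8 min ambient, luminescence read.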
The depositor's hits bear a star; ? = inconclusive; / = not tested or not shown; ! = a repeat was not active; [ ] = remark or other dose. The call rests on the fitted dose curve; in most records, active means well fitted curve in the direction sought with a large enough effect; inconclusive means small, poorly fitted or top-dose-only effect, or another doubt; inactive means no such curve, though single readings can be large; an effect the other way counts as inactive or inconclusive. Potency means the concentration at half of the fitted maximal effect.

SMILES | FLuc modulator | NPC1 promoter act | ELG1 genotoxic | Rab9 promoter act | SMN2 splice up | KinaseGlo FLuc
CC1CCCCN1Cc1c(O)ccc2c(=O)c(-c3nc4ccccc4s3)coc12 (stereo not given) | 21µM* | 24% | 0% | 21% | / | /
CC(C)CNC(=O)COC(=O)CNC(=O)c1cc(Cl)cc([N+](=O)[O-])c1 | -1% | -2% | 3% | -6% | 9% | -1%
CCN1CCN(Cc2c(O)ccc3c(=O)c(Oc4ccccc4C(C)C)c(C(F)(F)F)oc23)CC1 | -1% | / | / | / | -4% | /
O=c1c(C=NCCN2CCNCC2)c(-c2ccccc2)[nH]n1-c1ccc([N+](=O)[O-])cc1 | ? | ? | 13% | ? | / | -5%
CN1c2ccccc2N(C)C1c1ccc2c(c1)OCO2 | 9% | -6% | 2% | -20% | -1% | 0%
Cc1cc(NC(=O)Nc2ccccc2F)ccc1Br | 2.4µM* | 1.4µM* | ? | 1.3µM* | / | /
CCOc1ccc(S(=O)(=O)c2c(C(=O)c3ccc(C)cc3)cnc3cc4c(cc23)OCCO4)cc1 | 6% | 1% | 1% | -5% | -19% | -1%
CCc1ccccc1N1C(=O)N(Cc2cccc(Cl)c2)c2ccccc2S1(=O)=O | -2% | / | / | / | / | /
Cc1ccc(C(=O)N/C(=C\c2ccc(Cl)cc2)C(=O)NCCN2CCOCC2)cc1 | -2% | -7% | -1% | -2% | / | /
CCC(C)(C)NC(=O)c1cc([N+](=O)[O-])ccc1N1CCOCC1 | 0% | -3% | 0% | -1% | -2% | -1%
COc1ccc(-c2cc(C(=O)Oc3ccc(Cl)cc3)c3ccccc3n2)cc1 | -16% | / | / | / | 3% | /
CC(C)c1ccc(-c2noc(SCC(=O)N3CCCCC3C)n2)cc1 (stereo not given) | 3µM* | / | / | / | / | /
Cc1cc(C)n(-c2nc3c(c(=O)[nH]c(=O)n3C)n2Cc2ccccc2)n1 | -1% | 0% | 3% | 4% | -6% | 2%
O=C(O)c1cccc(N/N=C(\N=Nc2ccccc2)c2ccccc2)c1 | 17µM* | ? | ? | ? | / | /
CC(=O)Nc1ccc(S(=O)(=O)Nc2nc3ccccc3nc2Nc2ccc(S(N)(=O)=O)cc2)cc1 | ? | 0% | 1% | -1% | 5% | 1%
O=C(Nc1nnc(-c2ccc3c(c2)CCCC3)o1)c1ccccc1Cl | 24µM* | 2% | -1% | 7% | 16% | 19%
O=C(O)c1cc(-c2ccco2)nc2ccccc12 | 21µM* | 14% | 4% | 6% | 9% | -8%
Cn1nc(C(F)(F)F)cc1-c1ccc(S(N)(=O)=O)s1 | ? | ? | 15% | ? | / | /
Oc1ccc(Nc2nc(-c3ccc(Cl)cc3)cs2)cc1 | / | / | / | / | 6% | 1%
CCCCn1nc(C(=O)N[C@@H](CCSC)c2nc3ccccc3[nH]2)c2ccccc2c1=O | ? | / | / | / | -11% | -4%
O[C@@H](c1cc(-c2ccccc2)nc2c1ccc1ccccc12)C1CCCCN1 (stereo not given in full) | / | / | / | / | -5%[9.22 µM] | -1%[7.66 µM]
O=C(CSc1nnc(-c2ccccc2F)o1)N1CCNC1=O | 13µM* | 2.5µM* | ? | 3.2µM* | / | /
Cc1ccc(C(=O)CSc2nnc(COc3cccc(C)c3)o2)cc1 | -13% | -4% | 0% | 3% | ? | 8%
COc1cccc(/C=C/C(=O)c2ccc(NC3=NCCCS3)cc2)c1 | 11µM* | -3% | ? | 1% | -26% | -7%
COC(=O)c1cc(C)sc1NC(=O)CN1CCN(C(=O)C2CCCO2)CC1 (stereo not given) | 0.85µM* | -39% | -20% | -43% | / | /
SMILES | FLuc modulator | NPC1 promoter act | ELG1 genotoxic | Rab9 promoter act | SMN2 splice up | KinaseGlo FLuc
O=C(/C=C/c1ccccc1)Nc1cccc(C(=O)O)c1 | 0.067µM* | ? | -15% | ? | / | -19%
Cc1cccc(-c2noc(-c3cc4ccccc4oc3=O)n2)c1 | 1.3µM* | 3.2µM* | ? | 2.8µM* | ? | -24%
Cc1ccc(C2=N/C(=C/N3CCOCC3)C(=O)O2)cc1 | 12µM* | ? | 16µM* | 3.5µM* | 11µM* | -4%
CCCOc1ccc(C2CC(=O)Nc3c2c(=O)n(C)c(=O)n3C)cc1OC (stereo not given) | 5% | / | / | / | -11% | /
CC(=O)Nc1ccc(S(=O)(=O)Nc2cccc(-c3ccc(N4CCC(C)CC4)nn3)c2)cc1 | 0.54µM* | / | / | / | / | /
CC1C(=O)N2CCCc3cc(S(=O)(=O)N(C)CCC#N)cc1c32 (stereo not given) | 3% | -1% | 4% | -1% | / | /
N#Cc1cc2cc3c(cc2nc1N1CCCCC1)OCCO3 | 4.3µM* | ? | ? | 6.3µM* | 13µM* | -1%
COc1ccc(-c2nc(Cc3ccc(Cl)cc3)no2)cc1OC | -2% | 9% | 7% | 1% | -14% | 0%
COc1ccc(N=Nc2ccc3ccccc3c2)c(O)c1 | 0.38µM* | 3.2µM* | 0.92µM* | 4µM* | / | /
Cc1cccc(/C=C/C(=O)c2ccc(NC3=NCCCS3)cc2)c1 | 13µM* | 8% | ? | 18% | -20% | 0%
CCCCNC(=O)CSc1nc(N)c(C(=O)Nc2ccc(OC)cc2)s1 | 17µM* | 26% | 10% | 28% | / | /
O=C(Nc1ccc2c(c1)OCO2)c1ccc(Cl)cc1Cl | -2% | 0% | 6% | -3% | / | /
Cc1cccc(C)c1NC(=O)CN(C)C(=O)c1ccc2nc[nH]c2c1 | 1% | -1% | 0% | 0% | / | /
Cc1cc(/C=N/Nc2ncnc(N)c2[N+](=O)[O-])c(C)n1-c1ccccc1 | 0.076µM* | ? | ? | -18% | / | /
CCCCNC(=O)Nc1ccon1 | 1% | 0% | 2% | -9% | -27% | 1%
O=C(NNC(=O)c1cc(-c2ccncc2)nc2ccccc12)c1ccccc1F | 24µM* | 2% | 0% | 1% | / | /
COc1ccc(-n2c(O)c(C=Nc3ccccc3)c3ccccc3c2=O)cc1 | 0% | -2% | ? | -9% | -3% | -1%
CCOc1ccc(-c2nnc(SCC(=O)NCc3ccccc3Cl)o2)cc1 | 17µM* | / | / | / | / | /
N#C/C(=C/c1ccncc1)c1nc2ccccc2c(=O)[nH]1 | ? | -2% | -1% | -8% | / | /
O=C1c2ccccc2NC(c2ccc3c(c2)OCCO3)N1c1ccc2c(c1)OCCO2 (stereo not given) | 11µM* | 1µM* | 2.1µM* | 1.6µM* | 3.5µM* | -5%
CCSc1nnc(-c2ccccc2SC)o1 | ? | -1% | -6% | 2% | 6% | 0%
CCCCC1CCC(c2nc(-c3ccccn3)no2)CC1 (stereo not given) | 2.7µM* | ? | ? | ? | 11µM* | -6%
CCC(=O)Nc1ccc(NC(=O)c2oc3ccccc3c2C)cc1 | 5.4µM* | -5% | 9% | -9% | / | /
NC(=O)N/N=C/c1cn(-c2ccccc2)nc1-c1cccs1 | 2.1µM* | ? | ? | ? | 18µM* | ?
CCCCC(=O)Nc1cccc(NC(=O)C(C)C)c1 | 3% | 0% | 1% | -7% | -9% | -5%
O=C(CSc1nnc(-c2cccnc2)o1)Nc1ccccc1Br | 1% | -1% | 4% | 9% | / | /

Screening data as filed in PubChem BioAssay.
